High-throughput results deposited in PubChem by several laboratories.
Sampled rows, rich in hits. Any-hit rate of the full collection: about 3.6%.
ERa SRC1 inh = ERα–SRC-1 coactivator interaction inhibitors, primary screen, biochemical, TR-FRET, ERα LBD, estradiol-bound; TR-FRET ER-alpha LBD / SRC-1 peptide; AID 629, 2007; Estrogen receptor (Homo sapiens), P03372; hit rate 1.7% among 86,000; inhibition, % at 25.6 µM; in the data active = inhibition above about 50%;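 also: 0% = receptor plus peptide control and 100% = peptide only without receptor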
Target sequence (P03372 whole entry, looked up, the tested form may be a part): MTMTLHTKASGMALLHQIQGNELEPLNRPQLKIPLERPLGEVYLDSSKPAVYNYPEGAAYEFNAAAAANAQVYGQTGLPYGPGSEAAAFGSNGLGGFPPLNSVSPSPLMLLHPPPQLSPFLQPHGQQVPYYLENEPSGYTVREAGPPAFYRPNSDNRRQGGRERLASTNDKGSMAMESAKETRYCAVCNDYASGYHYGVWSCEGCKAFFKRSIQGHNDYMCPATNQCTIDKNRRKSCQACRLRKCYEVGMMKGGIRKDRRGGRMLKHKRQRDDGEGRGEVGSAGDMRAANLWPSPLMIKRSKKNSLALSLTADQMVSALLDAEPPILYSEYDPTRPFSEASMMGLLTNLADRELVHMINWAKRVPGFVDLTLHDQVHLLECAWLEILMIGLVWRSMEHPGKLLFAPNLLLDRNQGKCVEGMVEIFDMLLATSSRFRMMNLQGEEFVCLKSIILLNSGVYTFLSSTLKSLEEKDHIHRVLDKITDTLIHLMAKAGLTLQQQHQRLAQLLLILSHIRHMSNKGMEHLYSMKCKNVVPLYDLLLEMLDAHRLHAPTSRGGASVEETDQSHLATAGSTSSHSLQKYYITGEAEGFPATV
ERb coact inh = inhibitors of ERβ-SRC1 coactivator interaction, primary screen, biochemical, TR-FRET, ERβ LBD, SRC-1 peptide | hit rate 1.3% among 86,000 | Estrogen receptor beta (Homo sapiens), Q92731 | AID 633, 2007 | inhibition, % at 25.6 µM | TR-FRET ER-beta LBD / SRC1-Cy5 peptide binding; receptor agonist-loaded with 1 µM estradiol;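 active = compounds whose percent inhibition of the receptor-coactivator binding signal exceeds about 50% in the single-dose screen, limit read from the data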;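 also: 0% = receptor plus peptide wells without compound and 100% = peptide-only wells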
Smad3 FoxH1 inh = Smad3/FoxH1 peptide binding inhibitors, primary screen, biochemical, TR-FRET | AID 630, 2007 | hit rate 0.29% among 88,000 | inhibition, % at 25 µM | TR-FRET Smad3/Dy647-FoxH1 peptide binding, europium anti-His;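 active = compounds that reduce the energy-transfer binding signal between the protein and its labelled peptide by more than half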;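 also: 0% = Smad3 plus labelled peptide maximal FRET and 100% = peptide-only background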
Calb biofilm kill = clotrimazole potentiators killing Candida biofilms, primary screen, with clotrimazole, Alamar Blue. C. albicans biofilm + clotrimazole. inhibition, % at 6 µM. hit rate 0.14% among 85,000;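 active = inhibition above 20%; inactive = inhibition below 20%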;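 also: preformed 24 hr biofilms exposed to compound for 48 hr; 0% = biofilm without compound and 100% = blank killed by clotrimazole plus chlorhexidine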
ERa coact pot = enhancers of ERα–SRC-1 coactivator binding, primary screen, biochemical, TR-FRET, ERα LBD, low estradiol | coactivator binding (% of control), % at 25.6 µM | Estrogen receptor (Homo sapiens), P03372 | TR-FRET ERalpha-LBD/SRC-Cy5 coactivator binding, 2 h; 100 = basal binding, no effect | hit rate 1.3% among 86,000; in the data active = activity above about 200%;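 also: binding measured in presence of low estradiol as agonist stimulus; 0% = peptide alone without receptor and 100% = receptor with peptide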
Starred values were filed as active, the others as inactive; x = no result shown; [ ] = another dose, or the depositor's remark.

SMILES	ERa SRC1 inh	ERb coact inh	Smad3 FoxH1 inh	Calb biofilm kill	ERa coact pot
Cc1ccccc1-c1ccc(Nc2ccc(N3CCOCC3)cc2)nn1	99*[fluorescence artefact?]	80*[fluorescence artefact?]	10	0	7
CCOC(=O)CC1=C(C(=O)OCC)C(c2cccs2)C(C#N)=C(N)O1 (centres undefined)	93*[fluorescence artefact?]	-2	6	4	91
Cc1c(C(=O)Nc2ccncc2)sc2nc(-c3ccccc3)cn12	14	-4	3	3	214*[fluorescence artefact?]
CCOC(=O)CNC(=O)CSc1ncnc2c1cnn2-c1ccc(Cl)cc1	-17	-8	-43	6	206*
O=C(NC1C2CC3CC(C2)CC1C3)C1CC1 (centres undefined)	-3	-6	3	x	107
O=C(CSc1nnnn1-c1ccccc1)Nc1nsc(-c2ccc(Cl)cc2)n1	73*	39	-29	5	141
O=C(Nc1sc2c(c1C(=O)O)CCC2)c1cccs1	12	41	8	4	74
COc1ccc2nc3oc(C(=O)N4CCC(C(N)=O)CC4)cc3cc2c1	-1	4	10	2	119
Cc1ccc(CNc2ccc(O)cc2)cc1	35	65*[fluorescence artefact?]	-13	0	72
O=C(CSc1ccc(Cl)cc1)Nc1ccc(N2CCN(C(=O)c3ccco3)CC2)cc1	64*[fluorescence artefact?]	29	3	1	60
Cc1ccc(S(=O)(=O)C(C)C(=O)c2ccc3c(c2)OCCO3)cc1 (centres undefined)	7	-9	3	2	108
Cc1cccc(-n2c(O)c(C=Nc3ccc4c(c3)OCO4)c3ccccc3c2=O)n1	71*[fluorescence artefact?]	26	8	9	49
CCOc1cc2[nH]c(=O)n(CCC(=O)N3CCN(c4ccccc4OC)CC3)c(=O)c2cc1OCC	-4	1	10	4	102
CN(C)c1ccc(NC(=O)CN2CCN(CC(=O)Nc3ccc(F)cc3)CC2)cc1	16	54*[fluorescence artefact?]	-19	-1	64
Cc1cc(NC(=O)CSc2nc3c(c(=O)n2CCc2ccccc2)SC(C)C3)no1 (centres undefined)	79*	10	-17	4	105
COC(=O)c1ccc(C(=O)OC)c(NC(=O)c2oc(C)nc2C)c1	1	9	-8	12	111
Cc1cc(C)nc(-n2nc(C)cc2NC(=O)CNCc2ccccc2)n1	-9	91*[fluorescence artefact?]	-11	5	91
O=C(Cc1cccs1)Nc1ccc(S(=O)(=O)Nc2ncccn2)cc1	88*[fluorescence artefact?]	84*	4	7	22
N#Cc1cc2cc3c(cc2nc1SCC(=O)OC1CCCCC1)OCO3	32	43	36	10	231*[fluorescence artefact?]
COc1cccc2cc(C(=O)Nc3cccnc3N3CCOCC3)c(=O)oc12	-18	1	24	4	289*
COc1cc(C(=O)N2CCCN(c3nc4cc(C)ccc4cc3C#N)CC2)cc(OC)c1OC	6	5	15	10	80
C/C(N)=C(/C#N)C(=O)CSc1nc2ccc(C)cc2[nH]1	36	57*[fluorescence artefact?]	-6	-5	50
COc1ccc(-c2cc3ccccc3oc2=O)cc1NC(=O)c1ccc(Br)o1	66*[fluorescence artefact?]	6	-312	-6	231*
COc1ccc(-n2ncc3c(NCc4ccco4)ncnc32)cc1	12	14	-9	9	88
CSc1nsc(SCC(=O)N2CCN(c3ccccc3)CC2)n1	4	7	5	5	110
SMILES	ERa SRC1 inh	ERb coact inh	Smad3 FoxH1 inh	Calb biofilm kill	ERa coact pot
CCCOC(=O)Nc1nnc(CCC)s1	-2	8	0	-2	93
CC(C)CC(=O)Nc1ccc2oc(-c3cccnc3)nc2c1	7	8	-2	2	126
C=CCSc1nc2c(N)ncnc2n1[C@H]1O[C@H](CO)[C@@H](O)[C@@H]1O	x	x	7	x	x
CCCCn1c(NC(=O)c2ccccc2Cl)c(C#N)c2nc3ccccc3nc21	9	12	80*	-6	69
CC(C)N(CCCNC(=O)C1CCN(S(=O)(=O)N2CCOCC2)CC1)Cc1ccccc1	-5	-4	1	8	113
Nc1nc(SCC2CCCCC2[N+](=O)[O-])c2[nH]cnc2n1 (centres undefined)	x	x	17	x	x
COc1ccc(OC)c(NC(=O)C2CCN(Cc3cnn(-c4ccccc4)c3-n3cccc3)CC2)c1	-4	-9	-5	5	215*
Cc1ccc(S(=O)(=O)N2CCCN(S(=O)(=O)c3ccc4c(c3)OCCO4)CC2)cc1	-10	-11	4	-2	112
O=C(Cc1ccc(Br)cc1)OCC(=O)c1ccc2c(c1)OCCO2	0	11	4	-1	99
O=C(NC1CCCCC1)C1CC=CCC1C(=O)OCC(Cl)=C(Cl)Cl (centres undefined)	-5	-3	-4	5	85
COc1cc(-c2nc(-c3ccccc3)c(-c3cccs3)[nH]2)cc(OC)c1O	9	12	-12	-4	34
C=CCNC(=O)COc1ccc(Br)cc1Cl	-3	3	-3	11	108
CCn1c(SCC(=O)Nc2ccc3c(c2)OCCO3)nnc1-c1ccco1	-1	2	2	1	105
CN(C(=O)c1ccncc1)c1nnc(-c2ccccn2)s1	-1	3	-9	-3	73
COc1cc2cc(C(c3nnnn3C3CCCC3)N3CCc4ccccc43)c(=O)[nH]c2cc1OC (centres undefined)	50*	33	-26	4	216*[fluorescence artefact?]
O=C(O)c1c(-c2nccc3ccccc23)[nH]c(-c2ccccc2)c1S(=O)(=O)O	x	x	9	x	x
COCCCn1c(Cc2csc(Nc3cccc(Cl)c3)n2)nnc1SCC(=O)OC	37	61*[fluorescence artefact?]	4	2	42
CN1CCN(c2ccccc2NC(=O)c2cc(Br)ccc2Cl)CC1	82*[fluorescence artefact?]	45	12	4	18
CC(C)(C)OC(=O)N1CCN(c2ccc(NC(=O)Cn3nnc(-c4ccccc4)n3)cc2)CC1	31	50*	9	4	44
CCc1ccc(C(=O)CSc2n[nH]c(-c3ccncc3)n2)cc1	9	-20	6	6	101
O=C(NCc1ccc(Cl)cc1)c1cc(-c2cccs2)on1	95*	14	-2	7	98
CN1CCCC(OC(=O)c2ccc3c(c2)OCCO3)C1 (centres undefined)	0	60*	6	3	127
Cc1ccc2oc(-c3ccc(NC(=O)CC(C)C)cc3)nc2c1	-1	15	10	0	225*[fluorescence artefact?]
O=C(C(Cc1ccccc1)n1cccc1)N1CCCCCC1 (centres undefined)	-8	-7	6	21*	117
